Source: PubChem BioAssay (EPA / NIEHS)
The source made the active and inactive calls. Rule for the calls: active = hit-call score of the fitted dose curve at least 0.9, where 1 is the maximum; inactive = score below 0.9.

Assays:
[1] = biological target: Transcription factor E2F1 (Homo sapiens) (UniProt Q01094); assay: ATG_E2F_CIS: Attagene CIS-FACTORIAL HepG2 Assay for human E2F Transcription Factor 1 (AID 2282935); settings: HepG2 Attagene cis-reporter, E2F reporter RNA transcripts; actives raise or lower the signal
Method in brief: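 Total RNA from 24 h-treated, reporter-transfected HepG2 cells undergoes DNase I treatment, oligo(dT) reverse transcription, PCR and 6-FAM primer extension before capillary electrophoresis.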

[2] = ATG_E_Box_CIS: Attagene CIS-FACTORIAL HepG2 Assay for human Enhancer Box (E-box) (AID 2282936); settings: HepG2 E-box cis-reporter transcription, actives raise or lower the signal
Method in brief: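 DMSO served as negative control and baseline for bidirectional fitting. Human hepatoma HepG2 cells, transiently transfected with cis-reporter constructs, were dosed 24 h; reporter mRNA read by RT-PCR and capillary electrophoresis.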

[3] = ATG_M_61_CIS: Attagene CIS-FACTORIAL HepG2 Assay for M61 Transcription Factor (Internal Marker) (AID 2282937); settings: HepG2 Attagene CIS-FACTORIAL M61 internal marker reporter; actives raise or lower the signal
Method in brief: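 Endogenous transcription factor activity in HepG2 is read through transiently transfected cis-element reporter units. After 24 h dosing, RNA undergoes reverse transcription, PCR and primer extension with 6-FAM before capillary electrophoresis; DMSO-referenced bidirectional fit.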

[4] = ATG_EGR_CIS: Attagene CIS-FACTORIAL HepG2 Assay for human Early Growth Response 1 (EGR1) (AID 2282938); settings: HepG2 Attagene CIS-FACTORIAL EGR reporter mRNA; actives raise or lower the signal
Method in brief: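 Activity is taken as induction or loss of reporter mRNA versus DMSO, fitted bidirectionally. Transcripts from cis-regulated reporter units in transiently transfected HepG2 were measured after 24 h by RT-PCR with capillary electrophoresis.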

[5] = ATG_M_19_CIS: Attagene CIS-FACTORIAL HepG2 Assay for M19 Transcription Factor (Internal Marker) (AID 2282939); settings: HepG2 Attagene CIS-FACTORIAL M19 internal marker reporter; actives raise or lower the signal
Method in brief: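 Background-control endpoint from a multiplexed HepG2 reporter panel. Cells carrying cis-regulated reporter constructs are treated 24 h, then reporter transcripts are amplified, fluorescently labelled and sized by capillary electrophoresis. DMSO defines baseline.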

[6] = ATG_ERE_CIS: Attagene CIS-FACTORIAL HepG2 Assay for Estrogen Response Element (ERE) (AID 2282940); settings: HepG2 ERE cis-reporter, Attagene RNA transcript; actives raise or lower the signal
Method in brief: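 Cells used were human hepatoma HepG2, transfected with multiple reporter transcription units under cis-regulatory promoters. Reporter mRNA, read 24 h post-dosing via fluorescent RT-PCR products on capillary electrophoresis, was fitted bidirectionally relative to DMSO.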

[7] = ATG_Ets_CIS: Attagene CIS-FACTORIAL HepG2 Assay for human Erythroblast Transformation Specific (ETS) (AID 2282941); settings: HepG2 ETS cis-reporter transcription, actives raise or lower the signal
Method in brief: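 HepG2 cells transfected with multiple cis-regulated reporter units measuring endogenous ETS-driven transcription, 24 h after dosing. Reporter mRNA quantified by RT-PCR with capillary electrophoresis; bidirectional fit relative to DMSO.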

[8] = biological target: Hepatocyte nuclear factor 3-beta (Homo sapiens) (UniProt Q9Y261); assay: ATG_FoxA2_CIS: Attagene CIS-FACTORIAL HepG2 Assay for human Forkhead box A2 (FOXA2) (AID 2282942); settings: HepG2 cis-reporter transcription factor activity, 24 h; actives raise or lower the signal
Method in brief: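 Reporter transcript induction is measured by fluorescence after capillary electrophoresis of RT-PCR products from HepG2 cells exposed 24 h. Cis-regulated reporter units report endogenous factor activity; curves fitted both directions against DMSO.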

[9] = ATG_FoxO_CIS: Attagene CIS-FACTORIAL HepG2 Assay for human Forkhead box O (FoxO) (AID 2282943); settings: HepG2 Attagene cis-reporter, FoxO element, mRNA; actives raise or lower the signal
Method in brief: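 Human hepatoma HepG2 cells carry transiently introduced reporter transcription units controlled by cis promoter elements. Chemical treatment lasted 24 h, and mRNA signal was compared with DMSO.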

[10] = ATG_GATA_CIS: Attagene CIS-FACTORIAL HepG2 Assay for human GATA Binding Protein (AID 2282944); settings: HepG2 GATA cis-element reporter, Attagene multiplex mRNA; actives raise or lower the signal
Method in brief: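 Endogenous transcription factor activity was captured through cis-promoter-driven reporters in transfected HepG2 cells. After 24 h exposure, reporter transcripts were quantified by RT-PCR with fluorescent capillary electrophoresis, and responses fitted both directions against DMSO.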

[11] = ATG_GLI_CIS: Attagene CIS-FACTORIAL HepG2 Assay for human Zinc Finger Protein GLI1 (AID 2282945); settings: HepG2, Attagene cis-factorial reporter mRNA, GLI element; actives raise or lower the signal
Method in brief: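 Bidirectional curve fits relative to DMSO, using reporter mRNA levels from RT-PCR plus capillary electrophoresis. Cells were HepG2 transiently carrying cis-regulated reporter constructs, harvested 24 h after dosing.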

[12] = ATG_ISRE_CIS: Attagene CIS-FACTORIAL HepG2 Assay for human Interferon Regulatory Factor 1 (IRF1) binding to an Interferon-Stimulated Response Element (ISRE) (AID 2282948); settings: HepG2 ISRE cis-reporter (Attagene), mRNA transcription readout; actives raise or lower the signal
Method in brief: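 Transiently transfected HepG2 cells carrying cis-element reporter units, dosed 24 hours. Reporter mRNA quantified by RT-PCR, fluorescent primer extension, HpaI digestion and capillary electrophoresis. Bidirectional fitting relative to DMSO.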

[13] = ATG_M_32_CIS: Attagene CIS-FACTORIAL HepG2 Assay for M32 Transcription Factor (Internal Marker) (AID 2282949); settings: HepG2 Attagene cis-factorial M32 reporter, mRNA; actives raise or lower the signal;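 note: background control marker of the multiplexed CIS panel rather than a real target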
Method in brief: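 Internal background marker read-out: RT-PCR/capillary electrophoresis fluorescence of reporter transcripts from transiently transfected HepG2 cells after 24 h chemical exposure. Activity fitted bidirectionally relative to DMSO negative control.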

[14] = ATG_M_06_CIS: Attagene CIS-FACTORIAL HepG2 Assay for M06 Transcription Factor (Internal Marker) (AID 2282950); settings: HepG2 Attagene CIS-FACTORIAL M06 internal marker reporter; actives raise or lower the signal
Method in brief: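 Steps: transfect HepG2 with multiplexed cis-element reporter constructs; dose chemical 24 h; extract RNA with DNase treatment; reverse-transcribe, PCR-amplify, 6-FAM label, HpaI digest; separate fragments by capillary electrophoresis. Activity fitted both directions versus DMSO.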

[15] = biological target: Hypoxia-inducible factor 1-alpha (Homo sapiens) (UniProt Q16665); assay: ATG_HIF1a_CIS: Attagene CIS-FACTORIAL HepG2 Assay for human Hypoxia Inducible Factor 1 (HIF1A) (AID 2282951); settings: HepG2 Attagene cis-factorial HIF1a reporter transcription; actives raise or lower the signal
Method in brief: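 Fluorescence intensity of capillary-separated, 6-FAM-labelled reporter amplicons gives mRNA induction in HepG2 cells carrying transfected cis-promoter reporter units; cells exposed 24 h, responses fitted up or down from DMSO.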

[16] = biological target: Hepatocyte nuclear factor 6 (Homo sapiens) (UniProt Q9UBC0); assay: ATG_HNF6_CIS: Attagene CIS-FACTORIAL HepG2 Assay for human Hepatocyte Nuclear Factor 6 (HNF6) (AID 2282952); settings: HepG2 Attagene cis-factorial HNF6 reporter transcription; actives raise or lower the signal
Method in brief: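 HepG2 cells transiently transfected with cis-element-driven multiple reporter transcription units, dosed 24 h; reporter mRNA quantified by RT-PCR, FAM primer extension, HpaI digestion and capillary electrophoresis; bidirectional fit versus DMSO baseline.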

[17] = biological target: Heat shock factor protein 1 (Homo sapiens) (UniProt Q00613); assay: ATG_HSE_CIS: Attagene CIS-FACTORIAL HepG2 Assay for human Heat Shock Transcription Factor 1 (HSE) (AID 2282953); settings: HepG2 HSE cis-reporter, Attagene RNA transcription; actives raise or lower the signal
Method in brief: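 Cells were transfected with cis-element-driven reporter constructs, dosed for 24 h, then total RNA was reverse-transcribed and reporter cDNA amplified, FAM-labelled and digested with HpaI. Fragments were resolved by capillary electrophoresis; gain or loss was fitted against DMSO.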

[18] = ATG_MRE_CIS: Attagene CIS-FACTORIAL HepG2 Assay for human Metal Responsive Element (MRE) (AID 2282954); settings: HepG2 MRE cis-reporter transcription, Attagene multiplex; actives raise or lower the signal
Method in brief: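 After a 24 h chemical exposure, transiently transfected HepG2 cells yield RNA whose reporter sequences are amplified, FAM-labelled and sized by capillary electrophoresis. Curves are fitted bidirectionally relative to DMSO.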

[19] = ATG_GRE_CIS: Attagene CIS-FACTORIAL HepG2 Assay for human Glucocorticoid Response Elements (GRE) (AID 2282947); settings: HepG2 GRE cis-reporter, Attagene multiplex mRNA; actives raise or lower the signal
Method in brief: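 Assay uses human hepatoma HepG2 cells transfected with cis-promoter reporter units, exposed 24 h. mRNA from reporters detected by RT-PCR plus capillary electrophoresis; DMSO serves as negative control and baseline.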

[20] = biological target: Bile acid receptor (Homo sapiens) (UniProt Q96RI1); assay: ATG_IR1_CIS: Attagene CIS-FACTORIAL HepG2 Assay for human Nuclear Receptor Subfamily 1 Group H Member 4 (NR1H4), IR1 submotif (AID 2282946); settings: IR1 reporter transcription, actives raise or lower the signal
Method in brief: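 Cells (human HepG2) carry transiently transfected cis-promoter reporter transcription units. Compounds are incubated 24 h, total RNA is reverse-transcribed and amplified, and labelled fragments are resolved by capillary electrophoresis. Curves use DMSO as baseline.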

Sequence of Hypoxia-inducible factor 1-alpha (Homo sapiens) (Q16665 whole entry, looked up): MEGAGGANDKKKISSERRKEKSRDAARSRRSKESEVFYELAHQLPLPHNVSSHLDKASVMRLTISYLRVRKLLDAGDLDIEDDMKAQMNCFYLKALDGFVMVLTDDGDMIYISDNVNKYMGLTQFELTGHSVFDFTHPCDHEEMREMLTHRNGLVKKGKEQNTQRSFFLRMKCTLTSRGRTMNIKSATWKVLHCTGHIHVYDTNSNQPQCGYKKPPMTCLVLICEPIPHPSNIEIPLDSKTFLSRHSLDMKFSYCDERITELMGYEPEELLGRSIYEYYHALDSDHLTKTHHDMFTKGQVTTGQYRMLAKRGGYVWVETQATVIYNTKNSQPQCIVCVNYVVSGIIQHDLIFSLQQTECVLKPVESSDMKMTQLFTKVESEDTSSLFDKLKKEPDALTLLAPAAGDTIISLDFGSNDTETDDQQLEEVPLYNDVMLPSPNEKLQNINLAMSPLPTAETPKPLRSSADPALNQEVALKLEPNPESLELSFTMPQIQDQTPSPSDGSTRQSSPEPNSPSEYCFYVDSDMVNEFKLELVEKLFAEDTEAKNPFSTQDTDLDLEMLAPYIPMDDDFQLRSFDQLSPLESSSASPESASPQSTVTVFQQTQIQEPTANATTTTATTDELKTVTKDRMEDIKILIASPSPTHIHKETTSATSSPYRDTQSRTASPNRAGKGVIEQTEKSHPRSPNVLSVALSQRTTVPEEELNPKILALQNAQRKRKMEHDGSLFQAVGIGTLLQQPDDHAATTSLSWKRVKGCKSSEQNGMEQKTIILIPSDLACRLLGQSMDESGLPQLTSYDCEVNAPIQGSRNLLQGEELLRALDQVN
Sequence of Hepatocyte nuclear factor 6 (Homo sapiens) (Q9UBC0 whole entry, looked up): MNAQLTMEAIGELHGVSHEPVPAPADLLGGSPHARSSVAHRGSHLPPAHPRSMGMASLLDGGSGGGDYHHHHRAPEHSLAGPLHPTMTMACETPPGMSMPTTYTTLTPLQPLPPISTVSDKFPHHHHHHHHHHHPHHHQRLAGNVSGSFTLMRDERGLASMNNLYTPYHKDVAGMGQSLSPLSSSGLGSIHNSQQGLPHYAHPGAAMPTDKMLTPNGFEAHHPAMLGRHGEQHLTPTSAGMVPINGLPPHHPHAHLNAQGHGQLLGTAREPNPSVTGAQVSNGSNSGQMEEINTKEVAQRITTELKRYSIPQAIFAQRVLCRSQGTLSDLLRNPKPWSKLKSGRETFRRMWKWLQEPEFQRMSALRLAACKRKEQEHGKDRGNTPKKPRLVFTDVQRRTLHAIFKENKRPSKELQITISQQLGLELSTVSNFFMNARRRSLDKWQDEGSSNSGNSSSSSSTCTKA
Sequence of Transcription factor E2F1 (Homo sapiens) (Q01094 whole entry, looked up): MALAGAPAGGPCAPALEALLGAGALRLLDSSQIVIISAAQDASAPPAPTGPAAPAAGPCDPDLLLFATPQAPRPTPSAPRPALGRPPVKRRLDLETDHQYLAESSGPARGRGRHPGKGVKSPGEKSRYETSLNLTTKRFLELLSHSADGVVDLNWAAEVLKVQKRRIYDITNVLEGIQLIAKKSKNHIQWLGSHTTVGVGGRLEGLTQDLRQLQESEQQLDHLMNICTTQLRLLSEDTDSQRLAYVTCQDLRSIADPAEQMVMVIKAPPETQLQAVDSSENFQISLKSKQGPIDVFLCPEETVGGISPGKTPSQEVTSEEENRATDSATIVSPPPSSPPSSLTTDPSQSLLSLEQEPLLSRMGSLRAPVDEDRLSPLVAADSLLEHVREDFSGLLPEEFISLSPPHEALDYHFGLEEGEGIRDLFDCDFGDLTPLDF
Sequence of Heat shock factor protein 1 (Homo sapiens) (Q00613 whole entry, looked up, the tested form may be a part): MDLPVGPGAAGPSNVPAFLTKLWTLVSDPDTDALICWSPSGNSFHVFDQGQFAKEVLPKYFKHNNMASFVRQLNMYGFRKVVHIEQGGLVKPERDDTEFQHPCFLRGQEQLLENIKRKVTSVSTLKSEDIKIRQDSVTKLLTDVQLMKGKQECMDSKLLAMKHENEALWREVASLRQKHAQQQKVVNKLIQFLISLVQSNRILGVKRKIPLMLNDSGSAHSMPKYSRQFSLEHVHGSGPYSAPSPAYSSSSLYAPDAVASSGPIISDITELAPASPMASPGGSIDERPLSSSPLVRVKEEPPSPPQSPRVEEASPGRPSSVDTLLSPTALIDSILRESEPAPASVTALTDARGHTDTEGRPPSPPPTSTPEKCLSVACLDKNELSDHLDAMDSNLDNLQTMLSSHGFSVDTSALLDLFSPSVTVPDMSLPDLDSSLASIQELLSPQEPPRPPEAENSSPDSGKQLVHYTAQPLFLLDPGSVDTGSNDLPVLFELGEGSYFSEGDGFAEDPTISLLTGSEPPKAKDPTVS
Sequence of Hepatocyte nuclear factor 3-beta (Homo sapiens) (Q9Y261 whole entry, looked up): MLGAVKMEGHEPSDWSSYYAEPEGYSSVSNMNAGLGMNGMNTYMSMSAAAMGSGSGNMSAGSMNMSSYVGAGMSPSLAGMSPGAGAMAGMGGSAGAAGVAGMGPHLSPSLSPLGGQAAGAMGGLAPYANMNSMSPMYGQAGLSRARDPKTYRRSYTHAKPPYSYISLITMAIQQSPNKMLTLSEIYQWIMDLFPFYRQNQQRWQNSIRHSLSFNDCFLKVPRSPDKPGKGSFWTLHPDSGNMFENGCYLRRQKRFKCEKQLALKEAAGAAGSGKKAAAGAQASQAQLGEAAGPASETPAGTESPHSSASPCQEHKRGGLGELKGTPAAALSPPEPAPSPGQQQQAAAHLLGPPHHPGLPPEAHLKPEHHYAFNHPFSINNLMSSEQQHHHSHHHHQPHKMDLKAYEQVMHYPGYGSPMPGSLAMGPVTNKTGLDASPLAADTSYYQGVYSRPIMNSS
Sequence of Bile acid receptor (Homo sapiens) (Q96RI1 whole entry, looked up, the tested form may be a part): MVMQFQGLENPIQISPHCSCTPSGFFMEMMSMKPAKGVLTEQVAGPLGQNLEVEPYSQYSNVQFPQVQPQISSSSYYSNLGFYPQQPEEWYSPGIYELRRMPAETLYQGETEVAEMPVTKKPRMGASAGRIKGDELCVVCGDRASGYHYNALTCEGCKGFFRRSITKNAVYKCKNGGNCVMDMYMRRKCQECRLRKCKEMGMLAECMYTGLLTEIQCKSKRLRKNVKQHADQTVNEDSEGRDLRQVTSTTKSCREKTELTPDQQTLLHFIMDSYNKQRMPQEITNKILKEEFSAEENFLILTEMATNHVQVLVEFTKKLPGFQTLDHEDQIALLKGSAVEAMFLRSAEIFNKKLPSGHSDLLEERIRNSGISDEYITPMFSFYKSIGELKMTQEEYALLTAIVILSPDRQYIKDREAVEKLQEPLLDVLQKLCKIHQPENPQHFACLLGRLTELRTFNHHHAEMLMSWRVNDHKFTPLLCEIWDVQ

## c1ccc(Nc2cccc3ccccc23)cc1
[1]
  AC50: 33.4 µM (active)
[2]
  outcome: inactive
[3]
  outcome: inactive
[4]
  AC50: 46.8 µM (active)
[5]
  AC50: 47.9 µM (active)
[6]
  AC50: 2.06 µM (active)
[7]
  AC50: 33.4 µM (active)
[8]
  outcome: inactive
[9]
  AC50: 53.2 µM (active)
[10]
  outcome: inactive
[11]
  AC50: 54 µM (active)
[12]
  AC50: 24.8 µM (active)
[13]
  outcome: inactive
[14]
  outcome: inactive
[15]
  outcome: inactive
[16]
  AC50: 51.8 µM (active)
[17]
  AC50: 53.8 µM (active)
[18]
  AC50: 49.7 µM (active)

## Oc1ccc(-c2ccccc2)c(Cl)c1
[1]
  outcome: inactive
[2]
  outcome: inactive
[3]
  outcome: inactive
[4]
  AC50: 53.9 µM (active)
[5]
  outcome: inactive
[6]
  AC50: 9.09 µM (active)
[7]
  outcome: inactive
[8]
  outcome: inactive
[9]
  outcome: inactive
[10]
  outcome: inactive
[11]
  outcome: inactive
[19]
  outcome: inactive
[12]
  outcome: inactive
[13]
  outcome: inactive
[14]
  outcome: inactive
[15]
  AC50: 8.12 µM (active)
[17]
  outcome: inactive
[18]
  AC50: 52.9 µM (active)

## Nc1ccc(C(=O)O)cc1
[1]
  outcome: inactive
[2]
  outcome: inactive
[3]
  outcome: inactive
[4]
  outcome: inactive
[5]
  outcome: inactive
[6]
  outcome: inactive
[7]
  outcome: inactive
[8]
  outcome: inactive
[9]
  outcome: inactive
[10]
  outcome: inactive
[20]
  outcome: inactive
[19]
  outcome: inactive
[12]
  outcome: inactive
[13]
  outcome: inactive
[14]
  outcome: inactive
[15]
  outcome: inactive
[16]
  outcome: inactive
[17]
  outcome: inactive
[18]
  outcome: inactive

## CC1C(C)(C)C2=C(C(=O)CCC2)C1(C)C (centres undefined)
[1]
  outcome: inactive
[2]
  outcome: inactive
[3]
  outcome: inactive
[4]
  outcome: inactive
[5]
  outcome: inactive
[6]
  AC50: 26.6 µM (active)
[7]
  outcome: inactive
[8]
  outcome: inactive
[9]
  outcome: inactive
[10]
  outcome: inactive
[11]
  outcome: inactive
[19]
  outcome: inactive
[12]
  outcome: inactive
[13]
  outcome: inactive
[14]
  outcome: inactive
[15]
  outcome: inactive
[17]
  outcome: inactive
[18]
  outcome: inactive

## CC(C)(O)Cc1ccccc1
[1]
  outcome: inactive
[2]
  outcome: inactive
[3]
  outcome: inactive
[4]
  outcome: inactive
[5]
  outcome: inactive
[6]
  outcome: inactive
[7]
  outcome: inactive
[8]
  outcome: inactive
[9]
  outcome: inactive
[10]
  outcome: inactive
[11]
  outcome: inactive
[19]
  outcome: inactive
[12]
  outcome: inactive
[13]
  outcome: inactive
[14]
  outcome: inactive
[15]
  outcome: inactive
[16]
  outcome: inactive
[17]
  outcome: inactive
[18]
  outcome: inactive

## C=CC(=O)NCOCCCC
[1]
  outcome: inactive
[2]
  outcome: inactive
[3]
  outcome: inactive
[4]
  outcome: inactive
[5]
  outcome: inactive
[6]
  outcome: inactive
[7]
  outcome: inactive
[8]
  outcome: inactive
[9]
  outcome: inactive
[10]
  outcome: inactive
[11]
  outcome: inactive
[19]
  outcome: inactive
[12]
  outcome: inactive
[13]
  outcome: inactive
[14]
  outcome: inactive
[15]
  outcome: inactive
[16]
  outcome: inactive
[17]
  outcome: inactive
[18]
  outcome: inactive

## C=C(C)C(=O)OCCOC(=O)C(=C)C
[1]
  outcome: inactive
[2]
  outcome: inactive
[3]
  outcome: inactive
[4]
  outcome: inactive
[5]
  outcome: inactive
[6]
  outcome: inactive
[7]
  outcome: inactive
[8]
  outcome: inactive
[9]
  outcome: inactive
[10]
  outcome: inactive
[11]
  outcome: inactive
[19]
  outcome: inactive
[12]
  outcome: inactive
[13]
  outcome: inactive
[14]
  outcome: inactive
[15]
  outcome: inactive
[16]
  outcome: inactive
[18]
  outcome: inactive
